PLC-gamma1 inh – PLC-gamma1 (human) inhibition, primary screen; purified PLC-gamma1, fluorogenic substrate, fluorescence; inhibition, % at 12.2 µM; P19174; 370,000 tested, 0.84% active; in the data active = inhibition above about 9.5%
KLK7 zymogen act – activates the human kallikrein-7 zymogen | AID 652039 | P49862 | 370,000 tested, 0.9% active | activation, % at 7 µM | purified proKLK7, EDANS-DABCYL substrate fluorescence; 100% is mature enzyme control, 0% vehicle;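 active = activation above the mean of all tested compounds plus 3 SD, computed per campaign excluding outliers beyond control limits, cut at about 13% in these data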
PLCb3 inh – blocks human PLC-beta3 enzyme activity | AID 720704 | Q01970 | inhibition, % at 12.2 µM | 370,000 tested, 0.18% active | Purified PLC-beta3, fluorogenic substrate, fluorescence;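 also: 0% = median of compound wells on plate and 100% = full blocker control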
ADAM10 inh – inhibitors of human ADAM10; O14672; recombinant ADAM10, EDANS/DABCYL FRET peptide cleavage, 3 h; inhibition, % at 7 µM; 370,000 tested, 0.62% active; AID 720582;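 active = inhibition above a per-campaign cutoff equal to the mean of compounds falling between control-based bounds plus 3 SD, cut at about 20% in these data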;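 also: 0% = DMSO wells while the 100% control is not disclosed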
Target sequence (O14672 214-748 limits assumed): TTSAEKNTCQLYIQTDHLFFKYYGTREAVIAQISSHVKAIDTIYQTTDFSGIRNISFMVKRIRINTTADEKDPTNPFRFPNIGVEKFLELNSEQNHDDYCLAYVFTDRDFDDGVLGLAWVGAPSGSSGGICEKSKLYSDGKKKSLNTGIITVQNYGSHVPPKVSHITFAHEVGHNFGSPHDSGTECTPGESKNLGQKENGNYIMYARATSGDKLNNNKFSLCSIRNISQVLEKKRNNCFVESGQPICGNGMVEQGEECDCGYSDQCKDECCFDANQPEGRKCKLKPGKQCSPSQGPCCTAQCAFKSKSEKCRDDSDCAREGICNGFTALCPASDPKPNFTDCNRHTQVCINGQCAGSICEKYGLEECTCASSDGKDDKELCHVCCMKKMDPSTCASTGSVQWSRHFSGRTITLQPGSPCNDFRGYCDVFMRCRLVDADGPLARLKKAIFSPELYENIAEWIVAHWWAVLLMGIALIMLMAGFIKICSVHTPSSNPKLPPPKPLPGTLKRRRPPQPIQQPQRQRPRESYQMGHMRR
ADAM17 inh – inhibitors of human ADAM17 | recombinant ADAM17, EDANS/DABCYL FRET peptide cleavage | 370,000 tested, 0.83% active | inhibition, % at 6.95 µM;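 active = inhibition above the mean of compounds lying between control limits plus 3 SD, set per campaign, cut at about 8.5% in these data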;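 also: 0% = DMSO-only wells as the low control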
PLCgamma1 ctr – counter-screen for PLC-beta3 inhibitors: inhibitors of human PLC-gamma1 | shares compounds with PLC-gamma1 inh | purified PLC-gamma1, fluorogenic substrate, fluorescence | inhibition, % at 12.3 µM | 3,300 tested, 3.1% active | AID 743258; in the data active = inhibition above about 9.5%
PLCbeta3 conf – confirmation of human PLC-beta3 inhibitors. shares compounds with PLC-gamma1 inh. purified PLC-beta3, fluorogenic substrate fluorescence. inhibition, % at 12.3 µM. 3,300 tested, 1% active. AID 743261
* = called active by the depositor; . = no result given. Rows were chosen to be rich in hits. Some 2.9% of all compounds tested hit in one or more screens of this group. Rule as the data show it, unless noted: active = inhibition above about 11%; inactive = the rest.

SMILES	PLC-gamma1 inh	KLK7 zymogen act	PLCb3 inh	ADAM10 inh	ADAM17 inh	PLCgamma1 ctr	PLCbeta3 conf
COc1ccc2nc3n(c(=O)c2c1)-c1ccccc1C(=O)NC3Cc1ccccc1 (stereo not drawn)	-1	0	1	-5	-5	.	.
COc1ccccc1NS(=O)(=O)c1ccc(N/N=C(\C)C(C)C)c([N+](=O)[O-])c1	9.9*	0	13*	16	6	8	3
Cc1nnc(N/N=C/c2ccccc2F)n1N	12*	0	1	-3	-1	-4	-1
COC(=O)[C@]12C[C@H](CC(=O)NCc3cccc4ccccc34)C(=O)N(CCc3ccc(OC)c(OC)c3)C1=C[C@H](COCc1ccccc1)O[C@@H]2C	4	0	2	13	4	.	.
COc1ccc(C(=O)NC(=S)Nc2cccc(NC(=O)c3ccco3)c2)cc1[N+](=O)[O-]	13*	0	5	-10	4	-1	1
Cc1ccc(NC(=S)NCc2ccccc2)cc1S(=O)(=O)N1CCCCC1	14*	0	9	16	8	5	8
COc1ccccc1C(=O)N(CN1CCCC1=O)c1cccc(Cl)c1	0	0	0	-5	1	.	.
Cc1cc(C)n2c(SCC(=O)N(CCC#N)c3ccc4c(c3)OCCO4)nnc2n1	-16	-1	-21	-6	-3	.	.
CCCCNC(=O)Cn1c(=O)c2c(ncn2CCC(C)C)n(Cc2ccccc2)c1=O	1	0	4	-2	-3	.	.
CC(C)Cn1c2c(c(O)c(C(=O)Nn3c(Cc4ccccc4)nc4ccccc4c3=O)c1=O)CCCC2	-1	0	0	0	-1	.	.
O=C1CC(C(=O)N2CCN(S(=O)(=O)c3cccc(F)c3)CC2)CN1Cc1ccccc1Cl (stereo not drawn)	2	0	-1	8	-20	.	.
COc1ccccc1NS(=O)(=O)c1ccc(OC)c([N+](=O)[O-])c1	3	0	2	-4	2	.	.
CNCCCN1c2ccccc2CCc2ccccc21	10*	0	3	11	4	5	0
CC(C(=O)c1ccc(-c2ccccc2)cc1)[n+]1cccc(NC(=O)c2ccccc2)c1 (stereo not drawn)	9.7*	1	2	3	1	1	0
Cc1cc(-c2nc(C)c(C(=O)NNS(=O)(=O)c3cccc(C(F)(F)F)c3)s2)no1	11*	0	2	-1	0	-2	-1
CC1CCCCC1N=CC1=C(O)CC(C)(C)CC1=O (stereo not drawn)	11*	0	10	2	2	-4	-2
COc1cc(O)c(C(CC(=O)N2CCCC(C)C2)c2ccccc2)c(OC)c1 (stereo not drawn)	-2	.	2	-5	-4	.	.
CCCn1c(N)c(N(CCOC)C(=O)c2ccccc2F)c(=O)[nH]c1=O	3	0	0	1	2	.	.
CCOC(=O)c1ccccc1NC(=O)c1cn(-c2ccc(C)c(C)c2)c(=O)c2ccccc12	9.9*	0	2	3	3	-3	-4
O=C(NCC(c1ccccc1)c1ccccc1)[C@H](Cc1c[nH]c2ccccc12)NC1(C(=O)NC2CCCCC2)CCCC1	3	.	-2	2	-3	.	.
Cn1c(SCC(=O)Nc2ccccc2-c2ccccc2)nnc1-c1cnccn1	6	-1	0	9	5	.	.
CCn1c(SCC(=O)Nc2ccc(S(=O)(=O)Nc3cc(C)nc(C)n3)cc2)nc2sc(C)c(C)c2c1=O	0	1	-3	-3	1	.	.
O=c1oc2ccccc2c(O)c1C=NCc1ccccn1	12*	0	9	7	4	1	1
CCNS(=O)(=O)c1ccc(CCC(=O)N2CCN(c3ccccc3F)CC2)cc1	-3	0	-5	7	-5	.	.
CCCC(O)(c1ccc(OC)cc1)C(CN1CCOCC1)c1ccc(Cl)cc1 (stereo not drawn)	11*	1	1	16	6	-1	4
SMILES	PLC-gamma1 inh	KLK7 zymogen act	PLCb3 inh	ADAM10 inh	ADAM17 inh	PLCgamma1 ctr	PLCbeta3 conf
O=C(CCSCc1ccccc1F)N1CCN(c2ccccn2)CC1	10.0*	0	2	-10	-2	-7	-4
O=C(NCC1CCCO1)c1nnc(Cc2ccc(F)cc2)o1 (stereo not drawn)	11*	0	7	9	2	-9	-5
O=C(N[C@@H](Cc1cccnc1)C(=O)N1CCC[C@H]1C(=O)NCCc1ccccc1Cl)c1ccco1	1	0	1	-5	-3	.	.
CC(SC(=S)N1CCOCC1)C(=O)O (stereo not drawn)	12*	0	2	3	3	-5	-3
COc1ccc(CNC(=O)C[C@H]2C(=O)N(Cc3ccc(OC)cc3)C[C@@H]2Cc2ccccc2)cc1	11*	0	5	18	-1	6	7
Cc1[nH]c(=O)c(C#N)c(C)c1CSc1ncccn1	12*	0	6	-12	2	-6	0
CCCCc1nc2ccccc2c(=O)n1NC(=O)c1c(O)c2c(n(CC(C)C)c1=O)CCCC2	13*	0	0	-10	-5	-3	-3
COc1ccc(CS(=O)(=O)c2ncn[nH]2)cc1	37*	-1	6	7	2	20*	-3
CN(C)c1ccc(CNC(=O)C2(C)Cc3c(-c4cccc(C(N)=O)c4)ccnc3O2)cc1 (stereo not drawn)	10.0*	0	0	-2	-4	-5	-3
CCOC(=O)[C@@]12CCCC3=C1N(CCC3)C(=O)[C@H]2CC(=O)NCc1cccc2ccccc12	1	0	3	3	1	.	.
CCc1c(O)nc(SCC(=O)Nc2ccccc2C)[nH]c1=O	2	0	3	0	-9	.	.
C[C@H](NC(=O)c1nc[nH]c1C(=O)N[C@@H](Cc1ccccc1)C(=O)OCc1ccccc1)c1ccccc1	4	0	3	16	9	.	.
O=C(Nc1ncc2c(n1)CC(c1ccccc1)CC2=O)c1ccco1 (stereo not drawn)	-1	0	-1	0	-3	.	.
Nc1[nH][nH]c(=O)c1N=Nc1cccc(Cl)c1	11*	-1	11*	5	5	0	4
O=S(=O)(NCCOCCNS(=O)(=O)c1ccccc1)c1ccccc1	11*	0	5	3	5	6	-2
Cn1cc(CC(=O)Nc2ccc(Nc3cccnc3)c(Br)c2)c2ccccc21	-3	0	-3	12	2	.	.
COc1ccccc1Cn1c(C)c(C(=O)NCc2ccco2)sc1=O	-1	0	0	-9	-3	.	.
COc1ccc(CN2C[C@@H](CO)O[C@@H](n3cnc4c(NCc5ccncc5)ncnc43)C2)cc1	0	0	0	-7	1	.	.

Screens as filed in PubChem BioAssay.
